Screening results: PubChem BioAssay, several laboratories
Only some compounds are listed: those with a hit (about 2.9% of all), similar ones and a draw of the others.
MEKK3 PB1 HTS – raises or lowers MEK5 binding to the human MEKK3 PB1 domain | AID 1529 | binding response (% of control), % at 10 µM | bead-based flow cytometry, Alexa488-MEK5 binding to MEKK3; actives lie on both sides; 0 = blocked by unlabeled MEK5, 100 = vehicle | 1.4% of 290,000 active | Q99759;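 active means binding response more than 3 SD above or below the average of its plate-row segment, actives on both sides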;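 further: Alexa488 bead fluorescence after subtracting the streptavidin-only scavenger bead signal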
Target sequence (Q99759 whole entry, looked up, the tested form may be a part): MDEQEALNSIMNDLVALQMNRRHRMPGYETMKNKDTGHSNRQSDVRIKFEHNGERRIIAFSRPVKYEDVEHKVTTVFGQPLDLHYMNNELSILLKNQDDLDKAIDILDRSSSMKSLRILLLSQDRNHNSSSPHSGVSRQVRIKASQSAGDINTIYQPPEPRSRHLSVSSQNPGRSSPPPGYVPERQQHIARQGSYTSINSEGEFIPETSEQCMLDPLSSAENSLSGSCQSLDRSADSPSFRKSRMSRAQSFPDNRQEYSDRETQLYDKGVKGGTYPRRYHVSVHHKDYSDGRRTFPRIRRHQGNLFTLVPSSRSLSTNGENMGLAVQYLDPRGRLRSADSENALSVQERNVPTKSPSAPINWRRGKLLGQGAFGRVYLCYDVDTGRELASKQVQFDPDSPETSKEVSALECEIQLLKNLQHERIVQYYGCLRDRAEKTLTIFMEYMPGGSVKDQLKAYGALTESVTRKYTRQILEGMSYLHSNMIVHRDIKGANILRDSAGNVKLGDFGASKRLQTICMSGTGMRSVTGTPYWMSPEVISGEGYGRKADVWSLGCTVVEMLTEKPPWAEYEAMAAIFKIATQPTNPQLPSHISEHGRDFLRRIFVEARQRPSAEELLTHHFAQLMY
CRFR2-BP ag – CRF-BP/CRF-R2 complex agonism | HEK293 CRF-R2/CRF-BP, calcium dye fluorescence (FLIPR); percent of saturating CRF peptide response | activation, % at 13.2 µM | 0.46% of 350,000 active | AID 588473;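 active means activation of at least 50%, plus an integration ratio under a set limit after plate pattern correction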
MEKK2wt PB1 HTS – raises or lowers MEK5 binding to wildtype human MEKK2 PB1 domain. binding response (% of control), % at 10 µM. bead flow cytometry, Alexa488-MEK5 binding to MEKK2 WT; actives lie on both sides. 1.1% of 290,000 active. Q9Y2U5. AID 1531; in the data active means binding response below about 67% or above about 130%
ABCB6 inh MLPCN – human ABCB6 transporter inhibition. K562-ABCB6 porphyrin accumulation, flow cytometry, 1 h; active compounds read low. fluorescence ratio to DMSO, % at 10 µM. 0.19% of 360,000 active;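 active means fluorescence ratio to DMSO below 75%, the collection mean minus 3 SD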;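 further: signal is porphyrin accumulated inside mitochondria; lower ratio means ABCB6 inhibition with less porphyrin fluorescence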
MEKK2mut PB1 HTS – signal of MEK5 binding to mutant human MEKK2 PB1 domain | 0.35% of 290,000 active | AID 1530 | bead flow cytometry, Alexa488-MEK5 binding to MEKK2 mutant | percent response, % at 10 µM; in the data active means percent response above about 24%, passing the limit was not always enough
CRFR2-BP antag – CRF-BP/CRF-R2 complex antagonism; 0.59% of 350,000 active; inhibition, % at 11.8 µM; HEK293 CRF-R2/CRF-BP, CRF-induced calcium fluorescence;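 active means inhibition of the ligand-induced calcium signal above about 50% at the single tested concentration, limit read from the data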
MEKK2wt confirm – raises or lowers MEK5 binding to wildtype human MEKK2, retest | shares compounds with MEKK3 PB1 HTS | bead flow cytometry, Alexa488-MEK5 binding to MEKK2 WT; actives lie on both sides | binding response (% of control), % at 10 µM | 2.4% of 5,900 active | AID 1892; in the data active means binding response below about 16% or above about 210%; inactive means in between
MEKK2mut-MEK5 – signal of MEK5 binding to mutant human MEKK2, retest; shares compounds with MEKK3 PB1 HTS; bead flow cytometry, Alexa488-MEK5 binding to MEKK2 mutant; percent response, % at 10 µM; 2% of 5,900 active; AID 1893; in the data active means percent response mostly above about 71%, no sharp cut-off; inactive means mostly below about 38%;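 further: higher means compound restores mutant binding toward wildtype level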
MEKK3-MEK5 inh – confirmation of inhibitors of MEK5 binding to human MEKK3 | bead flow cytometry, Alexa488-MEK5 binding to MEKK3; active compounds read low | binding response (% of control), % at 10 µM | AID 1894 | 1.8% of 5,900 active | shares compounds with MEKK3 PB1 HTS;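 active means binding response below 72% of control, or above a set upper limit, though filed actives all read lower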;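 further: lower values mean stronger disruption of MEK5 binding to MEKK3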
Numbers stand for hits; n = inactive; x = not tested or not shown; [ ] = remark or other dose.

SMILES	MEKK3 PB1 HTS	CRFR2-BP ag	MEKK2wt PB1 HTS	ABCB6 inh MLPCN	MEKK2mut PB1 HTS	CRFR2-BP antag	MEKK2wt confirm	MEKK2mut-MEK5	MEKK3-MEK5 inh
O=C(CS(=O)c1ccc(Br)cc1)N1CCOCC1 (stereo not given)	n	n	n	n	n	n	x	x	x
CC1CCC(C(C)C)C(OCC[N+](C)(C)C)C1 (stereo not given)	143	n	n	n	n	n	n	n	n
COc1cccc(NC(=O)C(=O)NCCCN2CCCC2=O)c1	x	n	x	n	x	n	x	x	x
O=C(CN1CCOCC1)Nc1nc(-c2ccc3c(c2)CCN3S(=O)(=O)c2ccccc2)cs1	2.0[inhibitor]	n	3.0[inhibitor]	n	n	n	n	n	n
O=S(=O)(Nc1ccc(-c2nnc(SCc3ccc(Cl)cc3)o2)cc1)c1ccccc1	131.0	n	n	n	n	n	n	n	n
Cc1noc(C)c1NC(=O)N(C)C[C@H]1OCc2cnnn2CCCC(=O)N([C@H](C)CO)C[C@@H]1C	x	n	x	n	x	n	x	x	x
Cn1ccnc1SCC(=O)N1CCN(S(=O)(=O)c2ccccc2)CC1	4.0[inhibitor]	n	4.0[inhibitor]	n	n	n	n	n	n
O=C(c1ccccc1)c1ccc(Oc2ncccn2)cc1	0.0[inhibitor]	n	-1.0[inhibitor]	n	n	n	n	n	n
CN(Cc1ccccc1)S(=O)(=O)c1ccc2c(c1)n(C)c(=O)c(=O)n2C	130.0	n	n	n	n	n	n	n	n
Cn1nc(-c2ccc(Cl)cc2)c2cc(C(=O)NCCCN3CCOCC3)sc21	n	n	154	n	n	n	n	n	n
CCn1c(SCC(=O)N/N=C/c2cccs2)nc2ccccc21	144.0	n	n	n	n	n	n	n	n
Cc1nc(C)c(CCNC(=O)c2ccc(C(F)(F)F)cc2)s1	138.0	n	n	n	n	n	n	n	n
CN1/C(=C\C(=O)COC(=O)c2ccc(O)c(O)c2)C(C)(C)c2ccccc21	n	n	n	x	n	n	x	x	x
Clc1ccccc1NN(Cc1ccccn1)c1ccccc1Cl	x	n	x	n	x	n	x	x	x
O=C(Cc1c[nH]c2ccccc12)N1CCc2ccccc21	2.0[inhibitor]	n	1.0[inhibitor]	n	n	n	n	n	n
O=C(CSc1nc(-c2ccccc2)nc2ccccc12)Nc1cccc(C(=O)O)c1	4.0[inhibitor]	n	6.0[inhibitor]	n	n	n	n	n	n
Cc1ccc(NC(=O)COC(=O)C2(c3ccc(Cl)cc3)CCCC2)cc1	153	n	n	n	n	n	n	n	n
CCN1/C(=C/c2ccc3cc(C)ccc3[n+]2C)Sc2ccc3sccc3c21	0.0[inhibitor]	n	x	n	x	n	7.0[inhibitor]	n	31
FC(F)(F)c1nnc2ccc(Sc3ccccn3)nn12	1.0[inhibitor]	n	x	n	n	n	n	n	n
Cc1cccc2sc(NC(=O)CN3C(=O)C4CC=CCC4C3=O)nc12 (stereo not given)	148.0	n	n	n	n	n	n	n	n
COc1ccc(N=C2S/C(=C\c3ccc(Cl)c([N+](=O)[O-])c3)C(=O)N2CCN(C)C)cc1	n	n	182.0	n	69.0	n	n	n	n
CC(=O)Nc1ccc(Nc2cc(N3CCOCC3)c3nonc3c2[N+](=O)[O-])cc1	45.0[inhibitor]	n	n	n	n	n	n	n	n
O=C(NCCN1C(=O)S/C(=C\c2ccc(OC(F)F)cc2)C1=O)[C@@H]1CCCN1C(=O)c1cccs1	131.0	n	n	n	n	n	n	n	n
COc1cc2ncnc(NCc3ccccc3)c2cc1OC	n	n	n	n	n	n	x	x	x
CC(C)NC(=O)N(C)C[C@H]1Oc2c(NC(=O)C3CCCCC3)cccc2C(=O)N([C@H](C)CO)C[C@@H]1C	x	n	x	n	x	n	x	x	x
SMILES	MEKK3 PB1 HTS	CRFR2-BP ag	MEKK2wt PB1 HTS	ABCB6 inh MLPCN	MEKK2mut PB1 HTS	CRFR2-BP antag	MEKK2wt confirm	MEKK2mut-MEK5	MEKK3-MEK5 inh
COc1ccc(C(=O)COC(=O)C2COc3ccccc3O2)cc1F (stereo not given)	x	n	x	n	x	n	x	x	x
Cc1nc2cc(C(=O)NCc3ccc4c(c3)OCO4)ccc2n1-c1ccc(Br)cc1	65[inhibitor]	n	n	n	n	65	n	n	n
CCOC(=O)C(NC(=O)c1ccccc1Cl)(Nc1ccc(C)c(C)c1)C(F)(F)F (stereo not given)	n	n	n	n	n	n	x	x	x
COc1ccc(Nc2oc(-c3ccco3)nc2S(=O)(=O)c2ccc(F)cc2)cc1	n	n	n	n	n	n	x	x	x
Cc1cc([N+](=O)[O-])ccc1NC(=S)NC1CCCC1	n	n	n	n	n	n	x	x	x
O=C1CN(Cc2cc(=O)oc3cc4c(cc23)CCC4)CCN1	n	n	n	n	n	n	x	x	x
CCCCOc1ccc(S(=O)(=O)Nc2cccnc2)cc1	1.0[inhibitor]	n	-8.0[inhibitor]	n	n	n	n	n	n
O=C(NCc1ccccc1)c1ccc(Cn2cc(C(F)(F)F)ccc2=O)cc1	n	n	n	n	n	n	x	x	x
COC(=O)Cn1ncn2cccc2c1=O	n	n	n	n	n	n	x	x	x
Cc1c(Cl)ccc2sc(NC(=O)CN3C(=O)c4ccccc4C3=O)nc12	64.0[inhibitor]	n	n	n	n	n	n	n	n
Cc1ccc(N(CC(O)CN2C(=O)NC(C)(C)C2=O)S(=O)(=O)c2ccc([N+](=O)[O-])cc2)cc1 (stereo not given)	n	n	n	n	n	n	x	x	x
O=C(Nc1ccon1)Nc1ccccc1C(F)(F)F	n	n	n	n	n	n	x	x	x
CCOC(=O)C(=Cc1ccc(F)cc1)C(=O)OCC	n	x	n	x	33.0	x	n	n	n
Cc1ccc(NC(=O)c2ccc(NCCc3ccccc3)c([N+](=O)[O-])c2)cc1F	n	n	5.0[inhibitor]	n	n	n	n	n	n
C[C@H](NC(=O)c1nc[nH]c1C(=O)NC1CCN(C(=O)OC(C)(C)C)CC1)C(=O)OC(C)(C)C	1.0[inhibitor]	n	-5.0[inhibitor]	n	n	n	n	n	n
CC(C)(C)c1cc(C(c2cccnc2)N2CCN(CCO)CC2)cc(C(C)(C)C)c1O (stereo not given)	n	n	n	n	n	n	x	x	x
